Data from the supplement of paper PMC12632987.
The full ranking holds about 4,500 sequences; the median of “median log2 fold change of GCK-ALFA target abundance (FLAG IP / Myc IP barcode read proportion)” is about 0.078, and the lowest 2% start at about -0.6. Shown is part of a subset that was picked to be rich in the lowest values.

B1: GBRAP_160_4426 (protein)
chain: SAKLEKAKKLITEIVEETAEMMEGESAEERIVLVRVAEGEILLELEELGLLTDEIEAVIDETFAAIAAHIAAHPDISQEELRALLKAAEEKIKKQLEKEA
B2: GBRAP_52_6047 (protein)
chain: SEEEIRRLAREAYEAMLAGDEERARALLREIFATKDEEKLEVFLETMVELAREARPEEHDAVARLVELAEEVGREAGIPEEFLDDFEARVFAAMYEAEQR
B3: GBRAP_11_2845 (protein)
chain: KKEKLKEIAEQADKVIALLDELIAAGTDDEELWKKLEEQLKKLQELVEKYLDESEKELAKLAKEELEEAKADPANAEQHLNNAKAFVSTLQGLVLLEIEE
B4: GBRAP_125_3027 (protein)
chain: SMEETAANLAKIARALGFSEGDVAELVANALAHGIKGAMIALALALGDEELADLLERLTEEEVARVVAEAAAEIEANPDLTPEEVKALLLELARRAVAES
B5: GBRAP_35_5514 (protein)
chain: STDDTIAEMLESYIEDLTLAVPELDPETLHTLTLGAAEMARELIEDNKNNKEIVKRIKESLERLLEALEARGLDDPLLREAAERVREVIEYAEEVLKEIE
B6: GBRAP_150_3890 (protein)
chain: SLEELLTIADTALDILELDIESGGKTIDQTLKVVQALVDEAKNFSPELQKLAEEALKKVEEAKKLKEEGGDQKEIDKLLKEAKKKLEELIKLLEKKIKEK
B7: GBRAP_83_6961 (protein)
chain: MIVVAASERPESIRSSIEAAIDLHKNEGKEVEIELFVTRENAPAALEGLKKAIDAGVEAEITLVTREEDREAAEALAAELKAYAAAKGRNTTVTVEVLPA
B8: GBRAP_184_5320 (protein)
chain: KVIHKVIEVETEEEAIEKLEEVKKEAKETGEKYLVVVEIKNATEKKIEAIAEKIKEMKEEGLPIEVIVELLDEVDEELTDFAVEKMEEAGAKVVISLKDE
B9: GBRAP_160_4155 (protein)
chain: SEELKKLIKEIKELADEAIKMMEGETPEQAKTIARVTLGDILLLVEENPAVSEEAEDKIGAIADATEATLKANPDLTVEEVKALVKEARDKVVAILEEEA
B10: GBRAP_160_4153 (protein)
chain: SEEIEKLIKEINEIADEAIKMMEGETPEQAKTIARVALGEMLLLVEENEAVSEETEDKIGEVVDATEATLKANPNLTVEEVKALLNEARDKIVKILKEES
B11: GBRAP_128_3366 (protein)
chain: LDEALLAEIRALVERMITSSVEETAALTREIVARIGTLSLAEQEAAVEIILAALPKLTKEKLEVVADTIRAAAPELDPETQRLLAEVEVEALNLAEELEE
B12: GBRAP_53_6391 (protein)
chain: GEERLEELIEELNRLIEELKTADPETAIKLAREAVELLLELAELGLPEEELVELVRRFAEAARPKPELEPVLVELAKRLAALGREEAAAEVAEALVEELE
B13: GBRAP_35_5625 (protein)
chain: NTNKEIAEATVAVMEDTLLAVDEVPAETFIDTAIKVAKAGIEVAKELKDDKENAKKILEAVKELLEAALKKAEETGAPEEKIKELKELLKEVEELEKKLK
B14: GBRAP_43_5791 (protein)
chain: MEEIVEGALDFARTALETPEITDETKARIVVDAVDFAADEGLLTEEELEELLRLLAESVSLEVAERALEEILKRLKELGAPQSLIDVVEKALEEVKKRRA
B15: GBRAP_160_3991 (protein)
chain: SEEIEKLKEEFKKLFDEMLELAEGESPEERLAVVRVMMGEVILLAEESGVVSDEAEEEIAKIMDELVATVEANPDMSMEELKALVEEALKKIFEVIDKYS
B16: GBRAP_52_5980 (protein)
chain: AEAEARALAEELLALMLAGDREGARALIREIVATKSEAFLELVFAALAELARTATPEERDAIVELALLLEDEALEGGFDEAVVDAGVARVAAAAVAAAAA
B17: GBRAP_14_3765 (protein)
chain: MEEVEKIIDETGKEIAALLAELVPEKAEEFKEAIDEVRKETIARIKETGDALAAAEEGERRLAERIAEITADLPEERRAEALAVVRVLFGQAILEIDEAL
B18: GBRAP_184_5033 (protein)
chain: KVLEKEIKAKNKEELEEKLKKLAEEVKGSKADLIVLLDIENPTKEKVKLAIEGLGAIKKAGYVSSVTIGFENELSEELTDVALETADKEGVKVVLPISDE
B19: GBRAP_42_5723 (protein)
chain: MYLVNLEVVVATREELERAIAIWRERNARYRKEKGIIIRLTIAAPEEAAELAAEAEAESAELAKEADKELDWVVVAASADEVGDAIDIAVDLALEERKEE
B20: GBRAP_35_5569 (protein)
chain: STDETIVEMTVNTIEALTLAVPDLDPATLETITRQVVALAREVIEDIKNNLEGLKRILEALRALLAAIRARGLDDPHLQAAAAAVEEAIRLAEKAIKEAE
B21: GBRAP_184_5315 (protein)
chain: EVIRRFITVETKEEAEKKLKEIKEEIKKSGKKYTVYIEVKNPTKELIDTVFEEIKKMKEEGVDADFILVVEEPVDEEMEDYIVEKAKEAGARAVIALPEE
B22: GBRAP_11_2707 (protein)
chain: KKEKLKEIAKLAAEAAALTEQLLKEGVDNKELQAKLTAKIKELTELVKKYADESLKKLAEIAKELWEKALADPENKEQYLKELLATLRVLEGQALLEIEE
B23: GBRAP_52_6040 (protein)
chain: MRERMRRLAREIVELVRAGRLEEARERIRELVETLSLEELELLGEELAELAREAEPEDLDAVMEVALMLADELEKAGYPEVFADDLEARVARAAVENLER
B24: GBRAP_11_2896 (protein)
chain: KKEKLKEAAELAEKAAKLLEELIKEGPDNEELRKKAEEALEKLLELAKKYLDESSVELAESALELFEKAKEDPENAKEYLEQALAYVRVLEGQVLLEIEE
B25: GBRAP_43_5752 (protein)
chain: MEEIIEGAVDFATLAAEDPNISEEQKLKIAKDVFEIVADEGIKLPEELSKLTRALAKSLSLEQLKELLKHLKELAEKYPELKEDFEANAKIIEEAIKKKE
B26: GBRAP_35_5553 (protein)
chain: DFDKEVIEMVRATAEDLLLAVDDLPVDTLITMATQIAELTLKVAKDEKENKEELKELLEATLELLDAVIEKAEKEGAPEEDIEKLRKLKKELEEALKEAE
B27: GBRAP_160_4282 (protein)
chain: GEKLKELAEELREDRDEILSLVDKISAEEVRTFAVTSLGSILMEAIDGELLTDEEEDELAKIIDDLEAELDALKDASPEEIRAAIEKHFDKAIELLEKAA
B28: GBRAP_125_3047 (protein)
chain: SLEELVEALRLLAKKLGYSEEEVEEIARLARKYGVKGTLIAILLAEGEEELAELAAKLTDEQVAEVLLELKAWLEENPDASKEEVLKKLRELLEKALAKT
B29: GBRAP_52_5975 (protein)
chain: MREEMRRLAEEAVALMLAGDREGARALLEEIAETKTEEEITLFMEELAELAKTATPEERDAIVEVALLAEDIWLEAGFDEALADSNVARVAAAAYAAEQA

biological target: GABARAP, O95166; test: median log2 fold change of GCK-ALFA target abundance (FLAG IP / Myc IP barcode read proportion) (log2 ratio); each designed protein is fused to an ALFA-tag nanobody in HEK293 cells to bring the named protein to FLAG-tagged glucokinase (GCK); Myc marks an untargeted standard; higher = target protein stabilised (more abundant); settings: target protein: 3xFLAG-MCP-GCK-ALFA reporter; HEK293 landing pad (RPLP)
Sequence (O95166 whole entry, the tested form may be a part): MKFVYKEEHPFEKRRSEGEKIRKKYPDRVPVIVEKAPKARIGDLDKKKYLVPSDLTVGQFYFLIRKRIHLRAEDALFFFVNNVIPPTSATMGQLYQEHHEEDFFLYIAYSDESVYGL
Procedure, shortened: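 An ALFA-nanobody-fused binder library was recombined into HEK293 landing-pad cells and induced with 2 μg mL^−1 doxycycline. Cells were transfected with a plasmid expressing a FLAG-tagged target and a Myc-tagged standard. After 48 h, lysates underwent anti-FLAG and anti-Myc immunoprecipitation, and circular RNA barcodes were reverse transcribed, amplified and sequenced. Target abundance is the per-binder median log2 ratio of FLAG to Myc barcode read proportions. Barcodes needed ≥10^−7 proportion in both replicates, binders ≥3 barcodes per replicate, and a 10^−6 pseudocount was added; the two replicates were pooled.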

Binder | median log2 fold change
B1 | -0.243
B2 | 0.204
B3 | 0.0872
B4 | 0.134
B5 | -0.908
B6 | 0.232
B7 | 0.189
B8 | 0.193
B9 | -0.546
B10 | -0.642
B11 | 0.309
B12 | 0.2
B13 | -0.0947
B14 | -0.0499
B15 | -0.567
B16 | -0.762
B17 | 0.0613
B18 | -0.000909
B19 | 0.104
B20 | -0.994
B21 | 0.243
B22 | 0.13
B23 | -0.365
B24 | 0.203
B25 | 0.108
B26 | -0.742
B27 | -0.356
B28 | -0.274
B29 | 0.107
